# aSyn yeast inh = alpha-synuclein toxicity inhibition in yeast; 0.14% of 370,000 active; Yeast expressing alpha-synuclein, growth rescue, BacTiter-Glo, 24 h; Potency, µM (highest dose often 46.1 µM), for the others: at the highest dose growth rescue (activation), actives largely listed as activators; note: % of control where 0% means no effect; nearly all actives have a fitted effect of over 65% in size
#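 Readout is rescue of growth in alpha-synuclein-expressing yeast, so inhibitors of toxicity appear as activators. Growth after 24 hr at 30 deg C in galactose medium is quantified by luminescence.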
# Abeta yeast res = A-beta toxicity reversal in yeast | yeast expressing A-beta42, growth rescue, OD600, 48 h; response scale: 0% DMSO, 100% iron-clioquinol control | Potency, µM (series often up to 46.1 µM), most hits filed as activators | 0.063% of 410,000 active | AID 1347071; note: nearly all actives have a fitted effect of over 55% in size
#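 Growth rescue measured by 600 nm absorbance after 48 h yeast culture at 30 C with compound. Values normalized between DMSO and an equimolar ferric chloride plus clioquinol control.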
# Mito fusion act = blocks mitochondrial division or promotes mitochondrial fusion; S. cerevisiae fusion-defective mutant growth rescue, CellTiterGlo 48 h; Potency, µM (highest dose often 46.1 µM), without a hit: top-dose growth rescue (activation), most hits filed as activators; 0.23% of 320,000 active; AID 485298; note: % of control where 0% means no effect; nearly all actives have a fitted effect of over 45% in size
#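 Luminescent cell viability in 1536-well qHTS format served as the measure of rescued growth in ts fusion-mutant S. cerevisiae cultured on non-fermentable YPEG for 48 hours at 37C.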
# TDP-43 yeast inh = inhibitors of TDP-43 toxicity in yeast | TDP-43 expressing yeast growth rescue, BacTiter-Glo, 24 h | Potency, µM (highest dose often 46.1 µM), inactives show top-dose growth rescue (activation), usual class: activators | 1.8% of 410,000 active | AID 652104; note: % of control where 0% means no effect; nearly all actives have a fitted effect of over 50% in size
#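 Growth rescue of TDP-43-toxic yeast measured as ATP luminescence (BacTiter-Glo). Cells grown to mid-log in raffinose, induced in galactose at OD600=0.02, exposed to compound 24 hr at 30 deg C.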
# Glioma ERSR ind = ER stress response induction in glioma; 0.02% of 420,000 active; Potency, µM, for the others: top-dose activation, most hits filed as activators; U87-MG GRP78 promoter luciferase reporter, 16 h; note: series mostly up to about 76 µM; % of control where 0% means no effect; nearly all actives have a fitted effect of over 35% in size
#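 Stably transfected U87-MG glioma cells carrying a GRP78-based luciferase sensor; 16 h compound incubation. Luminescence end-point read 10 min after Bright-Glo addition at room temperature.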
# AT treatment = candidate therapy for ataxia-telangiectasia; F2112 A-T fibroblasts, KAP-1 phosphorylation AlphaLISA; neocarzinostatin DNA damage 30 min before lysis; 0.19% of 320,000 active; AID 485349; Potency, µM (highest dose often 57.5 µM), without a hit: at the top dose activation, most hits filed as activators; note: % of control where 0% means no effect; nearly all actives have a fitted effect of over 45% in size
#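 hTERT-immortalized A-T patient fibroblasts (F2112), 500 cells/well in OPTI-MEM, 1% FBS, got compounds for 60 min, then NCS for 30 min at 37C. Lysates were then assayed for phospho-KAP-1 by AlphaLISA (anti-pKAP1 donor, anti-KAP1 acceptor beads), 6 hr at 25C.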
# * hit, by the source's call; i = inactive; ? = inconclusive; . = no result shown; [ ] = another dose, or the depositor's remark. Shown are actives, neighbours in structure and some others; about 2.1% of the full set was active somewhere. Calls come from the whole dose curve; as a rule, active = well fitted curve in the direction sought with a large enough effect; inconclusive = small, poorly fitted or top-dose-only effect, or another doubt; inactive = no such curve, though single readings can be large; an effect the other way counts as inactive or inconclusive. Potency is the fitted concentration of half-maximal effect.
SMILES,aSyn yeast inh,Abeta yeast res,Mito fusion act,TDP-43 yeast inh,Glioma ERSR ind,AT treatment
COc1ccccc1N1CCN(C(=O)c2oc3cc(C)cc(C)c3c2C)CC1,1%,i,27%,22µM*,-3%,8%
Cc1ccc(NC(=O)c2cc(S(=O)(=O)N(C)C)ccc2N2CCCC2)cc1F,3%,i,2%,-1%,32µM*,39%
Cc1cc(C(=O)NCCN2Cc3ccccc3OC(c3ccccc3F)C2)no1 (stereo unspecified),.,.,.,.,0%,.
Cc1cc(C(=O)NC2CCC(C)CC2)c(C)o1 (stereo unspecified),?,i,-5%,13µM*,5%,5%
CCOc1ccc(C(=O)O/N=C(\N)c2ccccn2)cc1,-48%,i,-2%,13µM*,-14%,3%
Cn1c(-c2nonc2N)nc2ccccc21,15%,i,-2%,?,0%,9%
COc1ccc(NS(=O)(=O)c2ccc3oc4ccccc4c3c2)cn1,22µM*,i,25µM*,?,0%,0%
O=C(CCn1ccc2ccccc21)NC1CCCc2ccccc21 (stereo unspecified),9%,i[9.22 µM],10%,18µM*,-5%,1%
Cc1cc2c(c(-c3nc4ccccc4s3)c1)OC(CNC(=O)CCc1cccnc1)C2 (stereo unspecified),.,.,.,.,-2%,.
CCn1c(/C(C#N)=C/c2ccccc2Cl)nc2ccccc21,.,i,-7%,18µM*,?,.
COc1ccc(CCCC(=O)NCc2ccccc2)cc1C,9%,i,-2%,18µM*,-6%,1%
COc1ccc(N2CCN(c3nc4c(c(=O)n(C)c(=O)n4C)n3Cc3ccccc3)CC2)cc1,15%,i,?,14%,-5%,-5%
Fc1ccc(/C=N/NC(=S)Nc2ccc(Cl)cc2Cl)cc1,5%,i,0%,-22%,3%,7.1µM*
O=C(COCc1cc(-c2ccc3c(c2)OCO3)on1)NCc1ccccc1Cl,.,i,.,28µM*,-2%,.
C[C@@H]1CN(Cc2ccc3c(c2)CN(Cc2cccn2-c2ccc(Cl)cn2)CCO3)C[C@H](C)O1,.,.,.,.,-5%,.
Cc1ccc(NS(=O)(=O)c2ccc(-c3cnc(C4CC4)o3)cc2)cc1,?,i,6%,?,1%,2%
COc1ccccc1C(=O)Nc1cccc2cccnc12,9%,i,-9%,3.2µM*,5%,27%
CC(=C/c1ccc(C(C)C)cc1)/C=N/NC(=O)CSc1ccccn1,9%,i,18%,24%,1%,-3%
O=S(=O)(NCCN1CCCC1)c1ccc(Br)cc1,-7%,i,2%,-8%,-1%,1%
Cc1ccc(-c2nnc(Nc3ccc(O)cc3)c3ccccc23)cc1S(=O)(=O)N1CCCCC1,.,i,.,15%,1%,.
Cc1ccc(C2=NN(Cc3nnc(-c4ccccc4)o3)C(=O)SC2)cc1,10%,i,?,18µM*,4%,1%
COc1ccc2c(c1)-c1ccccc1S(=O)(=O)N2C,-6%,i,-3%,11µM*,0%,1%
COc1cc(/C=C/C(=O)c2ccccc2O)cc(OC)c1OC,13%,i,13%,16µM*,?,-11%
COc1cccc(CNC(=O)CCc2c(C)nn(-c3ccc(N4CCOCC4)nn3)c2C)c1,.,i,.,-2%,0%,.
O=C(Nc1cc(C(F)(F)F)ccc1-n1cncn1)c1ccc([N+](=O)[O-])o1,-8%,i,25%,14µM*,?,10%
SMILES,aSyn yeast inh,Abeta yeast res,Mito fusion act,TDP-43 yeast inh,Glioma ERSR ind,AT treatment
CC(C)(C)c1ccc(OCCC(=O)OCC(=O)NC2CCCCC2)cc1,7%,i,-2%,35µM*,-2%,1%
Cc1ccc2c(c1)N(C(=O)Nc1cccc(C)c1C)CCO2,.,i,.,?,-3%,.
O=C(Nc1cc(Cl)ccc1N1CCCCC1)c1cccs1,-2%,i,3%,3%,-4%,3%
Cc1cc(-c2ccnc(-n3ncc(C(=O)N4CCCCC4c4cccnc4)c3C3CC3)n2)c(C)s1 (stereo unspecified),.,.,.,.,-4%,.
Clc1ccccc1N/N=C/c1ccc2c(c1)OCO2,-20%,i,0%,18µM*,1%,-4%
Clc1ccc(Nc2c3c(nc4ncnn24)CCC3)cc1,1%,i,-3%,18µM*,2%,-18%
CC(C)N(C(=O)[C@H]1CC(CC(=O)NCC23CC4CC(CC(C4)C2)C3)C(=O)N2CCc3c([nH]c4ccccc34)[C@]12C)C(C)C (stereo partly specified),?,i,.,22µM*,-1%,-17%
Cc1nc(Cl)sc1C(=O)Nc1ccc(C(C)(C)C)cc1,-12%,i,-5%,11µM*,5%,9%
O=C(Nc1nnc(C2CC2)o1)c1ccc(S(=O)(=O)N2CCCCC2)cc1,?,?,-1%,8%,-4%,14%
Cc1sc2nc(-c3ccncc3)[nH]c(=O)c2c1-c1ccccc1,.,.,13%,.,.,9%
COc1ccc(CN2CCOc3ccc(CN4CCN(CCO)CC4)cc3C2)c2ccccc12,.,.,.,.,-4%,.
COc1ccc(CN2CCN(c3ncnc4scc(-c5ccc(F)cc5)c34)CC2)cc1,-2%,i,4%,0%,0%,14µM*
Nc1ccccc1Sc1ccccc1[N+](=O)[O-],17%,i,12%,18µM*,-3%,3%
CCC1(C2CCN(Cc3c(C)[nH]c4ccccc34)CC2)NC(=O)N(Cc2ccc3c(c2)OCO3)C1=O (stereo unspecified),.,.,.,.,2%,.
COc1cc(NC(=S)Nc2ccccn2)cc(OC)c1,1%,i,6%,10µM*,-1%,4%
COc1ccc(Br)cc1S(=O)(=O)NCCc1cccs1,?,i,.,20µM*,-4%,-10%
CCN(CC)C(=O)C1=CC(c2ccc3c(c2)OCO3)=NS(=O)(=O)N1C,.,i,.,11%,-5%,.
CCOCCc1nnc(NC(=O)C(=O)c2cc(C)n(-c3cccc(C)c3)c2C)s1,.,i,.,35µM*,1%,.
CN(C)S(=O)(=O)Oc1cccc(C(=O)Nc2ccccc2Cl)c1,2%,i,8%,14µM*,1%,-3%
c1ccc(Cn2ncc3c(Nc4ccccc4)ncnc32)cc1,-6%,i,-14%,13µM*,1%,11%
COCc1c(C(=O)N2CCC(c3ccccc3)CC2)cnn1-c1nccc(-c2cc(C)sc2C)n1,.,.,.,.,-11%,.
COc1ccc(Cl)cc1NC(=O)CC(C)=O,1%,i,3%,0%,-3%,-4%

# Bioassay records as filed in PubChem.
